MARV entry inh = qHTS for Inhibitors of binding or entry into cells for Marburg Virus | Marburg virus pseudotype entry/binding inhibition, cell-based | actives 6.5% (n = 18,000) | Potency, µM (series often up to 49.2 µM), most hits filed as inhibitors
Lassa entry = qHTS for Inhibitors of binding or entry into cells for Lassa Virus; Lassa virus pseudotyped entry inhibition, cell-based qHTS; Potency, µM (series often up to 49.2 µM), most hits filed as inhibitors; actives 4.1% (n = 18,000)
Each line names hits and unclear results; the compound was inactive in the other large screens; ! = a repeat was not active. An excerpt weighted towards active compounds, which were near 7.1% of everything screened. Calls come from the whole dose curve; tested in HEK293 cells.

O=C1CC[C@@]2(O)[C@H]3Cc4ccc(O)c5c4[C@@]2(CCN3CC2CC2)[C@@H]1O5	none
CCCCCCCCCCCCCC[N+](C)(C)Cc1ccccc1	MARV entry inh inconclusive, Lassa entry 28µM
COc1cc(O)cc(/C=C/c2ccccc2)c1	none
Cc1cccc(CNc2cc(-c3ccccc3CN(C)C)ncn2)c1	MARV entry inh 6.3µM
c1ccc2c(c1)OC[C@@H](C1=NCCN1)O2	MARV entry inh 11µM, Lassa entry inconclusive
C#CCN1C(=O)CC[C@@]23C1=NC(C(=O)OC)=C(C(=O)OC)[C@@H]2N(CC=C(C)C)c1ccccc13	none (no result: Lassa entry)
CCCCc1ccc2nc(NC(=O)OC)[nH]c2c1	none
CCCCCC(=O)N1C[C@H](n2cc(-c3ccc(F)cc3)nn2)[C@@H](O)C[C@H]1c1ccc(OC)cc1	MARV entry inh inconclusive
CC(C)Nc1oc(-c2ccccc2)nc1C=Cc1ccccc1	none
COCC(=O)O[C@]1(CCN(C)CCCc2nc3ccccc3[nH]2)CCc2cc(F)ccc2[C@@H]1C(C)C	MARV entry inh 8.9µM, Lassa entry 20µM
CCOC(=O)C1=C(C)NC(C)=C(C(=O)OC)[C@@H]1c1cccc([N+](=O)[O-])c1	none
Cc1ccc(C2(O)CCN(CCCC(=O)c3ccc(F)cc3)CC2)cc1	MARV entry inh inconclusive
CCOC(=O)OC[C@H]1O[C@H](C#Cc2ccccc2)C=C[C@H]1OC(=O)OCC	none
CC(C)C[C@H]1COc2c(Cl)cccc2S(=O)(=O)N1Cc1ccc(Cl)cc1	Lassa entry inconclusive
CN1CCc2c(c3ccccc3n2Cc2ccccc2)C1	MARV entry inh 18µM, Lassa entry inconclusive
COc1cc2c(cc1OC)[C@@H]1O[C@](c3ccsc3)(C2)OC2=C1C(=O)CC(C)(C)C2	none
COC(=O)C1=C(C)N(Cc2ccccc2)C(=NCc2cc(OC)c(OC)c(OC)c2)NC1CCc1ccccc1 (stereo not given)	MARV entry inh inconclusive
O=C(Cn1cc(COc2ccc(-c3ccc(Br)cc3)cc2)nn1)c1ccc(O)cc1	none (no result: Lassa entry)
CC(=O)OC[C@H]1O[C@@H](ON=C2C[C@@H](O)[C@@H](O)[C@@H]3[C@H]4C(=O)N(C5CCCCC5)C(=O)[C@@H]4CC[C@@H]23)[C@H](OC(C)=O)[C@@H](OC(C)=O)[C@H]1OC(C)=O	none
CC=C(C)C(=O)O[C@H]1C(C)=C2[C@@H]3OC(=O)[C@@](C)(O)[C@@]3(O)[C@@H](OC(=O)CCC)C[C@](C)(OC(C)=O)[C@@H]2[C@@H]1OC(=O)CCCCCCC	MARV entry inh 39.8µM, Lassa entry 39.8µM
Cc1cccc(Nc2ncc(-c3ccccc3)o2)c1	none (no result: Lassa entry)
CN1CCCCC1Cn1cc(C(=O)c2cc([N+](=O)[O-])ccc2I)c2ccccc21 (stereo not given)	MARV entry inh 10µM, Lassa entry inconclusive
CCOC(=O)c1c(C)[nH]c2ccc3c(c12)CN1CCc2cc(OC)ccc2[C@@H]1O3	MARV entry inh 5.6µM, Lassa entry inconclusive
C=CC[C@@](C(C)=O)(C(=O)OC)[C@@H](NC(=O)OC(C)(C)C)c1ccccc1	none
CC(=O)OC1CC2C(C)(C)C(O)CC(O)[C@@]2(C)C2CC[C@@]3(C)C(=CC(=O)OC3c3ccoc3)[C@]12C (stereo not given in full)	none
COc1c(C=O)c(O)cc2c1C(=O)c1ccccc1C2=O	none
C(=C\c1nc(-c2ccccc2)oc1Nc1ccc2ccccc2c1)/c1ccccc1	none
Oc1ccc2c3c1O[C@H]1[C@H](O)CC[C@@]4(O)[C@@H](C2)N(CC2CC2)CC[C@]314	none
COc1cc(CN2CCN(CCCSc3cc(C(C)(C)C)c(O)c(C(C)(C)C)c3)CC2)cc(OC)c1OC	MARV entry inh 2.8µM, Lassa entry 20µM
CC(C)CON=C1C[C@@H](O)[C@@H](O)[C@@H]2[C@H]3C(=O)N(c4ccc(F)cc4F)C(=O)[C@@H]3CC[C@@H]12	none
OC(CN1CCN(c2cccc(Cl)c2)CC1)C(c1ccccc1)c1ccccc1 (stereo not given)	MARV entry inh 35µM, Lassa entry 28µM
Nc1c2c(nc3ccccc13)CCCC2	MARV entry inh 10µM, Lassa entry inconclusive
CN(C)CCCN1c2ccccc2Sc2ccc(C(F)(F)F)cc21	MARV entry inh 11µM, Lassa entry inconclusive
O=S1(=O)c2cc(Cl)ccc2Oc2ccccc2CN1Cc1cccc(F)c1	MARV entry inh inconclusive
CN(C)c1ccc(-c2nc(Nc3ccncc3)c3ccccc3n2)cc1	MARV entry inh inconclusive
O=C(NC(NC(=S)Nc1ccc(F)c([N+](=O)[O-])c1)C(Cl)(Cl)Cl)C(c1ccccc1)c1ccccc1 (stereo not given)	MARV entry inh 11µM, Lassa entry 11µM
c1ccc2nc3ccccc3cc2c1	MARV entry inh inconclusive
CC(C)=CCCC(C)=CC=CC1=CC2(C)CC1(C)C(C=C(C)CCC=C(C)C)CC2=O (stereo not given)	MARV entry inh inconclusive
C=C(C)C(=O)c1ccc(OC)cc1	none
C=CCOC(=O)N[C@@H](Cc1ccccc1)C(C(=O)OC)=C(C)NCc1ccccc1	none
C[C@H]1[C@@H](c2ccccc2)Oc2c(Cl)cccc2S(=O)(=O)N1Cc1ccc(F)cc1F	MARV entry inh inconclusive
CCC1(C2CCN(Cc3cccc4ccccc34)CC2)NC(=O)N(Cc2ccc3c(c2)OCO3)C1=O (stereo not given)	MARV entry inh inconclusive
CCCCCC(=O)N1C[C@@H](O)[C@H](n2cc(C3CC3)nn2)C[C@H]1c1ccc(Cl)cc1	MARV entry inh inconclusive
Cc1ccc(CN2[C@@H](C)[C@@H](c3ccccc3)Oc3c(Cl)cccc3S2(=O)=O)cc1	MARV entry inh inconclusive
CC[N+](CC)(CC)CCOc1cccc(OCC[N+](CC)(CC)CC)c1OCC[N+](CC)(CC)CC	none
COC(=O)CC1C(C)(C)C(OC(C)=O)C2[C@H](OC(C)=O)[C@]34O[C@]2(O)[C@]1(C)C3CC[C@]1(C)C4=CC(=O)OC1c1ccoc1 (stereo not given in full)	MARV entry inh 7.94µM, Lassa entry inconclusive
C[C@@H]1CC[C@H]2C(=O)N(Cc3cccc([N+](=O)[O-])c3)C[C@H](O)CN2[C@@H]1c1ccc(Br)cc1	none
CC(Cc1ccccc1)NCc1ccccc1Cl (stereo not given)	none
CN1CCN(C2CN(Cc3ccccc3)S(=O)(=O)C2)CC1 (stereo not given)	none
CC(C)(C)c1ccc(O[C@@H]2[C@H](O)CO[C@@H]2C=CC#Cc2ccccc2)cc1	none
CC(C)CCCC1(C)C=Cc2c(O)c3c(c(CCC(C)C)c2O1)OC12C(CC4CC1C(C)(C)OC2(CCC(C)C(=O)O)C4O)C3=O (stereo not given)	none
Clc1ccccc1-c1nc(N2CCNCC2)c2ccccc2n1	MARV entry inh inconclusive
CC(=O)C1CC[C@H]2C3CC[C@@H]4CC(O)CC[C@@]4(C)C3CC[C@]12C (stereo not given in full)	MARV entry inh inconclusive
CC(=O)C1=C(C)N(Cc2ccco2)C(=O)NC1c1ccccc1 (stereo not given)	none
COCC(C)NCc1cc2ccc(OC)cc2nc1N1CCN(c2ccc(F)cc2)CC1 (stereo not given)	MARV entry inh 11µM, Lassa entry inconclusive
N[C@H](C(=O)O)[C@H](O)C(=O)O	MARV entry inh 14µM!, Lassa entry inconclusive
